Assay outcomes deposited in PubChem BioAssay by National Center for Advancing Translational Sciences (NCATS).
IL-1B inflam inh = qHTS for Inhibitors of Inflammasome Signaling: IL-1-beta AlphaLISA Primary Screen | activity change, % at 57.5 µM | AID 743279, 2014 | THP-1 LPS/ATP IL-1B secretion, AlphaLISA, 16 h; stronger effect = lower value | 4.7% of 360,000 active; in the data active = activity change below about -50%; inconclusive = mostly about -30% to -49%
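THP-1 cells pretreated 1 hr with compounds (up to 57.5 uM final), then stimulated with LPS (250 ng/mL final) plus ATP (1.25 mM final); secreted IL-1B measured by AlphaLISA after 16 hr, decreased signal indicating inhibition.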
HT1080NT lethal = qHTS for induction of synthetic lethality in tumor cells producing 2HG: qHTS for the HT-1080-NT fibrosarcoma cell line | HT-1080-NT fibrosarcoma viability, CellTiter-Glo ATP luminescence, 48 h | 1.6% of 360,000 active | Potency, µM (highest dose often 46.1 µM), for the others: at the highest dose activity, negative = less viability, usual class: cytotoxic | AID 686970, 2013;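 note: NT is the 2HG producing partner of a matched IDH1 knockdown line; potency is the fitted concentration of half-maximal effect; 0% = DMSO-treated cells and -100% = media-only wells without cells; nearly all actives have a fitted effect of over 55% in size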
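Toxicity toward the 2HG-producing NT line was scored as %Activity, normalised to DMSO and no-cell wells, from CellTiter-Glo luminescence after 48 hours' treatment.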
HT1080 IDH1KD tx = qHTS for induction of synthetic lethality in tumor cells producing 2HG: qHTS for the HT-1080-IDH1KD cell line; HT-1080 IDH1 knockdown viability, ATP luminescence, 48 h; Potency, µM (series often up to 46.1 µM), inactives show top-dose activity, negative = toxicity, usual class: cytotoxic; 2% of 360,000 active; AID 686971, 2013;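 note: potency is the fitted concentration of half-maximal effect; 0% = DMSO wells and -100% = cell-free medium wells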
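Assay cells: HT-1080 with IDH1 knockdown, 750 per well, RPMI/5% FBS. Exposure: 48 h at 37 °C following 2 h pre-incubation. Read: CellTiter-Glo luminescence; fitted concentration-response, curve class assigned.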
12-LOX inh = Primary qHTS assay for inhibitors of human arachidonate 12S-lipoxygenase (ALOX12): Round 2; Polyunsaturated fatty acid lipoxygenase ALOX12 (Homo sapiens), P18054; purified 12hLO, xylenol orange hydroperoxide absorbance; Potency, µM (top dose mostly 108 µM), without a hit: at the top dose activity change, negative = inhibition, hits mostly inhibitors; 1.1% of 580,000 active; note: potency is the fitted concentration of half-maximal effect
Target sequence (P18054 whole entry, looked up): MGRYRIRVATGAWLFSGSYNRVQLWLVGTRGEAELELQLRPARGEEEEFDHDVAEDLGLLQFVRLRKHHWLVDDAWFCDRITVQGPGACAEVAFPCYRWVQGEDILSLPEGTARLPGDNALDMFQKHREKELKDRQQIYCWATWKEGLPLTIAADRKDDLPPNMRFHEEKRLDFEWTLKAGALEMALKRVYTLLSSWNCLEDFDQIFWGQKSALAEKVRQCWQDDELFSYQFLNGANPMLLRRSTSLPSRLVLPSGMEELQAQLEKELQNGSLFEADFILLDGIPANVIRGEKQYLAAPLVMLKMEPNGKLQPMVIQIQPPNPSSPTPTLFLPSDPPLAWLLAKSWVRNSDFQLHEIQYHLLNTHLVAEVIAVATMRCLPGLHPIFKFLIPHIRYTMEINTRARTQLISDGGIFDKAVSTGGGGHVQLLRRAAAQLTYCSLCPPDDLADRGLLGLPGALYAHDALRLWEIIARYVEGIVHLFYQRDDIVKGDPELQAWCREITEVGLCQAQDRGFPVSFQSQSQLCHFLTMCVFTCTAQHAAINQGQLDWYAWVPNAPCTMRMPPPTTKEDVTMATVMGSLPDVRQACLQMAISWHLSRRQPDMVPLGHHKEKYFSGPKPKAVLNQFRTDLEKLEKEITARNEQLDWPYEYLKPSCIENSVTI
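Purified human 12hLO (150 nM final) in 25 mM Hepes, 0.01% Triton X-100, pH 7.0 was preincubated 15 min at room temperature with compound. Then 40 uM arachidonic acid was added, 30 min. Hydroperoxide was read by Fe-XO absorbance ratio 573/405 nm.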
TDP1 cell noCPT = qHTS for Inhibitors of human tyrosyl-DNA phosphodiesterase 1 (TDP1): qHTS in cells in absence of CPT | DT40 Tdp1-/- hTDP1 cells, no CPT, ATP luminescence, 48 h | Potency, µM (titrated, usually from 46.2 µM), for the others: at the highest dose activity change, negative = growth inhibition, hits mostly inhibitors | 15% of 420,000 active; note: potency is the fitted concentration of half-maximal effect; nearly all actives have a fitted effect of over 55% in size
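Camptothecin absent (DMSO only). Human TDP1-complemented DT40 knockout cells, 400 cells/well, 37 °C for minimum 48 hr; ATP measured via CellTiter-Glo, 30 min dark incubation, luminescence.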
TDP1 cell CPT = qHTS for Inhibitors of human tyrosyl-DNA phosphodiesterase 1 (TDP1): qHTS in cells in presence of CPT | chicken DT40 Tdp1-/-;hTDP1 cells + 20 nM CPT, ATP luminescence, 48 h | Potency, µM (doses to about 46.2 µM), for the others: at the top dose activity change, negative = growth inhibition, usual class: inhibitors | 12% of 420,000 active; note: potency is the fitted concentration of half-maximal effect; nearly all actives have a fitted effect of over 55% in size
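Cell growth measured by CellTiter-Glo luminescence after a minimum 48 h, 37 C compound exposure with 20 nM CPT in Tdp1-knockout DT40 cells stably expressing hTDP1, seeded 400/well; qHTS titration format.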
* marks the source's active call; other numbers are inactive results; [ ] = remark or other dose. Only a selection was taken, and hits are over-represented in it overall. Unless noted, calls come from the whole dose curve; as a rule, active = well fitted curve in the direction sought with a large enough effect; inconclusive = small, poorly fitted or top-dose-only effect, or another doubt; inactive = no such curve, though single readings can be large; an effect the other way counts as inactive or inconclusive. Unless noted, % is set by controls: 0 for no effect and ±100 for the full control effect.

Cc1cccc(/C=C/c2nc3ccccc3c(=O)n2Cc2ccccc2)c1 was read as IL-1B inflam inh -69.9*, HT1080NT lethal inconclusive, HT1080 IDH1KD tx inconclusive, 12-LOX inh -8.5%, TDP1 cell noCPT inconclusive and TDP1 cell CPT inconclusive.
COC(=O)c1sccc1S(=O)(=O)N(CC(=O)Nc1cccc(C)c1C)c1ccc(C)c(C)c1 was read as 12-LOX inh -9.6%, TDP1 cell noCPT 23.1µM* and TDP1 cell CPT 20.6µM*.
`COc1ccc(-c2csc(NC(=S)NC(=O)/C=C/c3ccccc3)n2)cc1Br` gave IL-1B inflam inh 3.4, HT1080NT lethal -15.9%, HT1080 IDH1KD tx -18.7%, 12-LOX inh 65.5%, TDP1 cell noCPT 23.1µM* and TDP1 cell CPT inconclusive.
Screening Cc1ccccc1Cn1c(=O)n(CCCCC(=O)NCc2ccc3c(c2)OCO3)c(=O)c2ccccc21 returned 12-LOX inh 0.0%, TDP1 cell noCPT inconclusive and TDP1 cell CPT 23.1µM*.
O=C(NCC(O)COc1cccc(F)c1)c1ccoc1 (stereo not drawn) was read as 12-LOX inh 9.7%.
For Cc1ccc(C(=O)CNc2cc(C)ccc2C)cc1 the results were IL-1B inflam inh -2.5, HT1080NT lethal 5.2%, HT1080 IDH1KD tx 10.7%, 12-LOX inh 0.0%, TDP1 cell noCPT -19.6% and TDP1 cell CPT inconclusive.
Screening C=CC[n+]1c(-c2ccc(OCC)cc2)csc1NNC(=O)Nc1ccccc1 returned IL-1B inflam inh -22.2, HT1080NT lethal inconclusive, HT1080 IDH1KD tx inconclusive, 12-LOX inh -6.4%, TDP1 cell noCPT 5.8µM* and TDP1 cell CPT 7.31µM*.
Cc1cc(C)c2c(c1)-c1c(ssc1=S)C(C)(C)N2C(=O)CSc1nncn1C was read as IL-1B inflam inh -10.9, HT1080NT lethal inconclusive, HT1080 IDH1KD tx 18.4µM*, 12-LOX inh inconclusive, TDP1 cell noCPT 23.1µM* and TDP1 cell CPT 25.9µM*.
`COc1ccc(NS(=O)(=O)c2ccc(C)c(C(=O)N3CCN(Cc4cc(OC)ccc4OC)CC3)c2)cc1` gave IL-1B inflam inh -15.3, HT1080NT lethal -12.4%, HT1080 IDH1KD tx -11.0%, 12-LOX inh 12.9%, TDP1 cell noCPT 23.1µM* and TDP1 cell CPT 20.6µM*.
Screening O=C(Cn1cc(C(F)(F)F)ccc1=O)N1CCC2(CCCNC2=O)C1 (stereo not drawn) returned 12-LOX inh 20.6%.
For O=C(NC1CCCCC1)C1CCN(C2=NS(=O)(=O)c3ccccc32)CC1 the results were 12-LOX inh -25.1%.
`Cc1cccc2cc(CN(CCN(C)C)C(=S)Nc3ccccc3)c(=O)[nH]c12` gave IL-1B inflam inh -15.3, HT1080NT lethal -13.1%, HT1080 IDH1KD tx -19.5%, 12-LOX inh 0.9%, TDP1 cell noCPT inconclusive and TDP1 cell CPT -29.6%.
Screening CSc1cccc(-n2cc(-c3ccc4c(c3)OCO4)[nH]c2=O)c1 returned IL-1B inflam inh -14.0, HT1080NT lethal inconclusive, HT1080 IDH1KD tx inconclusive, TDP1 cell noCPT 5.17µM* and TDP1 cell CPT 4.61µM*.
Screening COc1ccc2[nH]c(C(=O)N3CCC(CO)(Cc4cccc(C(F)(F)F)c4)CC3)c(C)c2c1 returned IL-1B inflam inh inconclusive, HT1080NT lethal -10.2%, HT1080 IDH1KD tx -0.7%, 12-LOX inh inconclusive, TDP1 cell noCPT 20.6µM* and TDP1 cell CPT inconclusive.
CCOC(=O)CN1CCN(c2nc3c(c(=O)[nH]c(=O)n3C)n2Cc2cccc3ccccc23)CC1 was read as 12-LOX inh -16.3%.
`Cc1c(F)cccc1NC(=O)CCC(=O)O` gave IL-1B inflam inh 5.1, HT1080NT lethal 2.3%, HT1080 IDH1KD tx -6.2%, 12-LOX inh 0.0%[57.4 µM], TDP1 cell noCPT -11.0% and TDP1 cell CPT -4.5%.
`O=C(Cc1ccccc1F)NCCc1c[nH]c2ccccc12` gave 12-LOX inh -14.8%.
Screening O=C1CCCC2=C1C(c1cccs1)Nc1ccc3ncccc3c12 (stereo not drawn) returned IL-1B inflam inh 16.6, HT1080NT lethal inconclusive, HT1080 IDH1KD tx inconclusive, 12-LOX inh -7.6%, TDP1 cell noCPT inconclusive and TDP1 cell CPT 15.8µM*.
CN1CCCCCCN(S(C)(=O)=O)[C@H]2CCC[C@H]2C1=O was read as 12-LOX inh 29.9%.
`CCCCC1CCC(C(=O)Oc2ccc(C=O)c(O)c2)CC1` (stereo not drawn) gave 12-LOX inh -59.7%.
O=C(Cn1ccc2ccc(Cl)cc21)N1CCOCC1 was read as 12-LOX inh 11.5%.
Cc1cc(OCC(=O)N(Cc2ccc(N(C)C)cc2)CC2CCCO2)ccc1Cl (stereo not drawn) was read as 12-LOX inh 0.0%, TDP1 cell noCPT -99.8% and TDP1 cell CPT 23.1µM*.
`CC(C)c1ccc(-c2noc(SCC(=O)N3CCN(c4ccc(F)cc4)CC3)n2)cc1` gave 12-LOX inh -8.9%, TDP1 cell noCPT -16.5% and TDP1 cell CPT -22.1%.
`O=C(NCc1cccc(Cl)c1)c1cc2cc(Cl)ccc2[nH]1` gave 12-LOX inh 36.4%.
For CCOc1cc(C(=O)Nc2ccc(-c3nc4cc(C)ccc4o3)cc2)cc(OCC)c1OCC the results were 12-LOX inh -7.5%, TDP1 cell noCPT 9.2µM* and TDP1 cell CPT 11.6µM*.
Screening Cn1nc(C(=O)Nc2ccc(Br)cc2F)c2ccccc2c1=O returned 12-LOX inh 28.0%.
Screening COc1ccccc1-c1cc(C(F)(F)F)nc(S(=O)(=O)CCCC(=O)Nc2ccc(F)c(Cl)c2)n1 returned 12-LOX inh -16.5%, TDP1 cell noCPT inconclusive and TDP1 cell CPT -22.6%.
For CNC(=O)c1cnn2c1CN(C(=O)c1cccnc1)CC2 the results were 12-LOX inh 4.7%[12.5 µM].
